Records with an inconclusive call do not appear. Active and inactive are the calls of the source. Rule for the calls, unless noted: active = hit-call score of the fitted dose curve at least 0.9, where 1 is the maximum; inconclusive = response in the unintended direction; inactive = score below 0.9.

Read-out in assay [1]: TIMP1, TIMP1 (gene 7076)
Kind of assay: LTEA_HepaRG_TIMP1: Life Technologies and Expression Analysis (LTEA) Assay for TIMP1 using HepaRG (AID 2283534; active = hit-call score of the fitted dose curve at least 0.9, where 1 is the maximum; inactive = score below 0.9). To be noted: mRNA level, 48 h; actives raise or lower the signal. In a few lines: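 Bidirectional change in TIMP1 transcript versus 0.5% DMSO, measured by TaqMan qRT-PCR with three housekeeping genes for normalization. HepaRG human liver cells dosed 48 h in duplicate, top concentration 100 uM with half-log dilutions.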

Read-out in assay [2]: Tumor necrosis factor receptor 1 (TNFRSF1A), TNFRSF1A (gene 7132)
As to the kind of experiment: LTEA_HepaRG_TNFRSF1A: Life Technologies and Expression Analysis (LTEA) Assay for Tumor necrosis factor receptor 1 (TNFRSF1A) using HepaRG (AID 2283535; active = hit-call score of the fitted dose curve at least 0.9, where 1 is the maximum; inactive = score below 0.9). As to conditions: mRNA level, 48 h; actives raise or lower the signal. In a few lines: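 mRNA measured by qRT-PCR (TaqMan, Fluidigm arrays) against ACTB/GAPDH/POLR2A housekeepers after 48 h chemical exposure of HepaRG cells. Top concentration 100 uM, half-log 8-point series, duplicates; vehicle 0.5% DMSO, both fit directions.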

Read-out in assay [3]: Thyroid Hormone Responsive (THRSP), THRSP (gene 7069)
Kind of assay: LTEA_HepaRG_THRSP: Life Technologies and Expression Analysis (LTEA) Assay for Thyroid Hormone Responsive (THRSP) using HepaRG (AID 2283536; active = hit-call score of the fitted dose curve at least 0.9, where 1 is the maximum; inactive = score below 0.9). To be noted: mRNA level, 48 h; actives raise or lower the signal. In a few lines: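 Differentiated human HepaRG cells were exposed in duplicate for 48 h in serum-free induction medium to eight concentrations (top 100 uM, half-log steps, 0.5% DMSO). Expression was quantified by TaqMan qRT-PCR, normalized to ACTB, GAPDH and POLR2A, with bidirectional fitting against DMSO.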

Read-out in assay [4]: Cellular tumor antigen p53 (Homo sapiens) (UniProt P04637)
Kind of assay: LTEA_HepaRG_TP53: Life Technologies and Expression Analysis (LTEA) Assay for Tumor Protein P53 (TP53) using HepaRG (AID 2283537; active = hit-call score of the fitted dose curve at least 0.9, where 1 is the maximum; inactive = score below 0.9). As to conditions: mRNA level, 48 h; actives raise or lower the signal. In outline:
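Differentiated HepaRG cells in serum-free induction medium exposed 48 h in duplicate to 8 half-log concentrations, top 100 uM, 0.5% DMSO. TP53 mRNA by TaqMan qRT-PCR (Fluidigm), normalized to ACTB, GAPDH, POLR2A; fitted bidirectionally versus DMSO.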

Read-out in assay [5]: UDP glucuronosyltransferase (UGT1A1), UGT1A1 (gene 54658)
Kind of assay: LTEA_HepaRG_UGT1A1: Life Technologies and Expression Analysis (LTEA) Assay for UDP glucuronosyltransferase (UGT1A1) using HepaRG (AID 2283538; active = hit-call score of the fitted dose curve at least 0.9, where 1 is the maximum; inactive = score below 0.9). As to conditions: mRNA level, 48 h; actives raise or lower the signal. In a few lines:
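Differentiated human HepaRG cells in serum-free induction medium were exposed in duplicate for 48 h to eight half-log concentrations up to 100 uM in 0.5% DMSO. UGT1A1 mRNA was quantified by TaqMan qRT-PCR, normalized to ACTB, GAPDH and POLR2A, and fitted bidirectionally against DMSO.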

Read-out in assay [6]: UDP glucuronosyltransferase (UGT1A6), UGT1A6 (gene 54578)
As to the kind of experiment: LTEA_HepaRG_UGT1A6: Life Technologies and Expression Analysis (LTEA) Assay for UDP glucuronosyltransferase (UGT1A6) using HepaRG (AID 2283539; active = hit-call score of the fitted dose curve at least 0.9, where 1 is the maximum; inactive = score below 0.9). As to conditions: mRNA level, 48 h; actives raise or lower the signal. In outline: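 Expression was quantified by TaqMan qRT-PCR on Fluidigm arrays with ACTB/GAPDH/POLR2A normalization and bidirectional fitting against 0.5% DMSO. HepaRG cells (~100,000/well) were treated in duplicate for 48 h at eight half-log concentrations up to 100 uM in serum-free induction medium.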

Read-out in assay [7]: X-box binding protein 1 (XBP1), XBP1 (gene 7494)
Kind of assay: LTEA_HepaRG_XBP1: Life Technologies and Expression Analysis (LTEA) Assay for X-box binding protein 1 (XBP1) using HepaRG (AID 2283540; active = hit-call score of the fitted dose curve at least 0.9, where 1 is the maximum; inactive = score below 0.9). As to conditions: mRNA level, 48 h; actives raise or lower the signal. In a few lines:
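XBP1 transcript by qRT-PCR (housekeeping-normalized: ACTB, GAPDH, POLR2A) after 48 h chemical treatment of HepaRG cells, 8-point half-log series topping at 100 uM, vehicle 0.5% DMSO. Gain and loss of signal fitted relative to DMSO.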

Assay [8] can be described thus: LTEA_HepaRG_LDH_cytotoxicity: Cytotoxicity Assessment in the Life Technologies and Expression Analysis (LTEA) Assay (AID 2283563). In a few lines:
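LDH release into culture medium read after 48 h chemical treatment of HepaRG cells. Duplicate wells, eight-point half-log series topping at 100 uM, 0.5% DMSO vehicle and baseline.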

The nature of assay [9]: TOX21_p53_BLA_p2_viability: Viability Assessment in the Tox21 HCT-116 p53 Agonism Beta-lactamase Assay, Phase 2 (AID 2283591).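 Note: compound exposure lasted 16 h at 37 °C; actives lower the ATP signal meaning cytotoxicity.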 In outline: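 HCT-116 p53-bla cells (4000/well) rested 5 h at 37C, then received compounds in DMSO (217-fold dilution) for 16 h at 37C, 5% CO2. After the CCF4 read, CellTiter-Glo was added; ATP luminescence was read after 30 min at room temperature.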

The target of assay [10] is Cellular tumor antigen p53 (Homo sapiens) (UniProt P04637). Kind of assay: TOX21_p53_BLA_p2_ratio: Tox21 HCT-116 p53 Agonism Beta-lactamase Assay, Ratio, Phase 2 (AID 2283592). In a few lines:
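Gain-of-signal p53 agonism was scored from the beta-lactamase FRET ratio (460/530 nm, 405 nm excitation) in HCT116 cells treated 16 h at 37C, 5% CO2, with DMSO serving as negative control and baseline.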

Assay [11] in a line: TOX21_p53_BLA_p3_viability: Viability Assessment in the Tox21 HCT-116 p53 Agonism Beta-lactamase Assay, Phase 3 (AID 2283593).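 Note: cells exposed to compound for 16 h before reading.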 In a few lines: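 HCT-116 cells (4000/well) rested 5 h at 37C, then got DMSO compounds by pin tool (217-fold dilution) for 16 h at 37C, 5% CO2. After the bla read, CellTiter-Glo was added and luminescence read at 30 min, room temperature.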
Assay [12] concerns the target Cellular tumor antigen p53 (Homo sapiens) (UniProt P04637). Kind of assay: TOX21_p53_BLA_p3_ratio: Tox21 HCT-116 p53 Agonism Beta-lactamase Assay, Ratio, Phase 3 (AID 2283596). In a few lines: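 HCT116 p53-bla cells (4000/well) given compound in DMSO (217-fold dilution) after 5 h, incubated 16 h at 37C. CCF4-AM substrate 2 h at room temperature; 460/530 nm emission ratio, gain fitted against DMSO.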

A short description of assay [13]: TOX21_p53_BLA_p4_viability: Viability Assessment in the Tox21 HCT-116 p53 Agonism Beta-lactamase Assay, Phase 4 (AID 2283597).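 Note: hits lower the luminescence signal meaning cytotoxicity.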 In outline: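 Following a 16 h exposure at 37C, the treated HCT116 wells were first read for the FRET ratio. They were then lysed with CellTiter-Glo, and ATP luminescence was recorded after 30 min at room temperature.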
Assay [14] is described as follows: TOX21_p53_BLA_p5_viability: Viability Assessment in the Tox21 HCT-116 p53 Agonism Beta-lactamase Assay, Phase 5 (AID 2283600). In outline: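 After the 460/530 nm beta-lactamase measurement, the wells received an ATP-detection luciferase reagent; signal was read 30 min later at RT. Compound treatment lasted 16 h on cells pre-incubated 5 h post-seeding.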
Assay [15] deals with Cellular tumor antigen p53 (Homo sapiens) (UniProt P04637). As to the kind of experiment: TOX21_p53_BLA_p4_ratio: Tox21 HCT-116 p53 Agonism Beta-lactamase Assay, Ratio, Phase 4 (AID 2283601). In outline:
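HCT116 cells carrying an inducible beta-lactamase reporter were plated at 4000 cells/well, rested 5 h, then exposed to compounds in DMSO (217-fold dilution) for 16 h at 37C. CCF4-AM substrate was loaded 2 h at room temperature; 460/530 nm emission ratio scored gain-of-signal versus DMSO.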

Assay [16] can be described thus: Tanguay_ZF_120hpf_MORT_legacy: (Legacy) Oregon State University Tanguay Lab 120 Hour Post-fertilization zebrafish Assay for Mortality (AID 2283633). In a few lines: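 Static waterborne exposure from 6 to 120 hpf at 28C of single dechorionated wild-type (5D) embryos per well, 0.64% DMSO final. Death recorded present/absent by brightfield at 24 and 120 hpf.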
A short description of assay [17]: Tanguay_ZF_120hpf_YSE_legacy: (Legacy) Oregon State University Tanguay Lab 120 Hour Post-fertilization zebrafish Assay for Yolk Sac Edema (AID 2283634).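 For AC50: actives raise the incidence of yolk sac edema above the DMSO baseline.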 In a few lines:
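Presence or absence of yolk sac edema was recorded at 120 hpf in surviving larvae. These were wild-type Tropical 5D embryos, chorion removed at 4 hpf, held in static exposure at 28C from 6 hpf with 0.64% DMSO vehicle.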

A short description of assay [18]: Tanguay_ZF_120hpf_AXIS_legacy: (Legacy) Oregon State University Tanguay Lab 120 Hour Post-fertilization zebrafish Assay for Body Axis Malformation (AID 2283635).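 For AC50: potency for an increased fraction of larvae scored with body axis malformation.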 In outline:
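Binary scoring of axis defects at 120 hpf under brightfield, fitted positive versus DMSO. Tropical 5D embryos, chorion removed by pronase at 4 hpf, were singly exposed in sealed, dark plates at 28C from 6 hpf; DMSO 0.64% final.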

For assay [19], the target named is Cellular tumor antigen p53 (Homo sapiens) (UniProt P04637). Kind of assay: TOX21_p53_BLA_p5_ratio: Tox21 HCT-116 p53 Agonism Beta-lactamase Assay, Ratio, Phase 5 (AID 2283599). In outline: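 HCT-116 cells carrying a p53-inducible beta-lactamase reporter were seeded at 4000 cells/well and dosed after 5 h with compound in DMSO (217-fold dilution). After 16 h at 37C, CCF4-AM substrate was added for 2 h, and the 460/530 nm emission ratio was scored as gain-of-signal versus DMSO.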

Assay [20] in a line: ATG_XTT_Cytotoxicity: Cytotoxicity Assessment in the Attagene TRANS-FACTORIAL HepG2 Assay (AID 2283584). In outline:
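Viability endpoint from XTT after 24 h chemical exposure of reporter-transfected human HepG2 liver cells; signal loss fitted relative to DMSO negative control.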

Cellular tumor antigen p53 (Homo sapiens), sequence (P04637 whole entry, looked up): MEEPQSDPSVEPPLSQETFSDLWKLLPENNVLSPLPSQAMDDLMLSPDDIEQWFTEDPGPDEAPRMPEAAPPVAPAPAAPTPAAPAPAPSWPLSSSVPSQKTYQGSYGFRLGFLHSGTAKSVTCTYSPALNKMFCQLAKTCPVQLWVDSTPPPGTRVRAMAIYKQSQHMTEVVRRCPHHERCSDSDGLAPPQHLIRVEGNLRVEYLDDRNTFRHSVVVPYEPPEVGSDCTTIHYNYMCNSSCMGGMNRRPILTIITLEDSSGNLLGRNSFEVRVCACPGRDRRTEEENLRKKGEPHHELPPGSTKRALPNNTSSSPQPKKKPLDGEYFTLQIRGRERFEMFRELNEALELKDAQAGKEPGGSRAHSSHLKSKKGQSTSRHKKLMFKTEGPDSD

Take `CC(C)(C)[C@@H](O)[C@@H](Cc1ccc(Cl)cc1)n1cncn1`: the call in assay [1], in assay [2], in assay [4], in assay [6], in assay [7] and in assay [8] was inactive. Also, the compound was called inactive in [9], in assay [10], in [11], in [12], in [13] and in [14]. Further, the outcome in [15] and in assay [16] was inactive. Moreover, the AC50 is 32.7 µM (active) in assay [3], 6.98 µM (active) in [5], 36.1 µM (active) in assay [17] and 40.9 µM (active) in assay [18].

As to `COC(=O)c1ccc(I)cc1S(=O)(=O)NC(=O)Nc1nc(C)nc(OC)n1`, the compound was classed as inactive in [1], in assay [2], in assay [3], in [4], in assay [6] and in assay [7]. Moreover, the compound was called inactive in assay [8], in assay [9], in assay [10], in assay [11], in [13] and in [19]. For the same compound, the call in [14], in assay [15], in assay [16], in assay [17] and in assay [18] was inactive.

As for `COc1nc(C)nc(NC(=O)NS(=O)(=O)c2ccccc2OCCCl)n1`, the compound was called inactive in assay [20], in assay [9], in assay [10], in assay [12], in [13] and in assay [19]. Moreover, the result in [15] was inactive.

`CCOC(=O)C(C)Oc1ccc(Oc2nc3ccc(Cl)cc3o2)cc1` (stereo not drawn): the compound was classed as inactive in assay [1], in assay [2], in [3], in assay [4], in [5] and in assay [6]. Also, the outcome in assay [7], in assay [8], in [9], in assay [10], in assay [11] and in [19] was inactive. Besides, the outcome in assay [14], in assay [16], in assay [17] and in assay [18] was inactive.

A word on the AC50: it is the concentration at which the activity in the assay is half-maximal.

(Values after PubChem BioAssay (EPA / NIEHS).)
